This note sets out measurements from PubChem BioAssay AID602144 (Vanderbilt Specialized Chemistry Center, 2011).

SMILES strings stand for the structures. A number with no mark means an inactive call. The source made the active and inactive calls. Cut-off read from the data, not from the text of the source: active = remaining activity below about 50%; inactive = the rest.

This experiment deals with Phospholipase D1 (Homo sapiens) (UniProt Q13393). Kind of experiment: PLD1 inhibitors in cells, Calu-1 cells, single concentration (AID 602144).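 Note: tested at 200 nM.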 As to conditions: cellular PLD1 activity, hits give low values.
Sequence of Phospholipase D1 (Homo sapiens) (Q13393 whole entry, looked up): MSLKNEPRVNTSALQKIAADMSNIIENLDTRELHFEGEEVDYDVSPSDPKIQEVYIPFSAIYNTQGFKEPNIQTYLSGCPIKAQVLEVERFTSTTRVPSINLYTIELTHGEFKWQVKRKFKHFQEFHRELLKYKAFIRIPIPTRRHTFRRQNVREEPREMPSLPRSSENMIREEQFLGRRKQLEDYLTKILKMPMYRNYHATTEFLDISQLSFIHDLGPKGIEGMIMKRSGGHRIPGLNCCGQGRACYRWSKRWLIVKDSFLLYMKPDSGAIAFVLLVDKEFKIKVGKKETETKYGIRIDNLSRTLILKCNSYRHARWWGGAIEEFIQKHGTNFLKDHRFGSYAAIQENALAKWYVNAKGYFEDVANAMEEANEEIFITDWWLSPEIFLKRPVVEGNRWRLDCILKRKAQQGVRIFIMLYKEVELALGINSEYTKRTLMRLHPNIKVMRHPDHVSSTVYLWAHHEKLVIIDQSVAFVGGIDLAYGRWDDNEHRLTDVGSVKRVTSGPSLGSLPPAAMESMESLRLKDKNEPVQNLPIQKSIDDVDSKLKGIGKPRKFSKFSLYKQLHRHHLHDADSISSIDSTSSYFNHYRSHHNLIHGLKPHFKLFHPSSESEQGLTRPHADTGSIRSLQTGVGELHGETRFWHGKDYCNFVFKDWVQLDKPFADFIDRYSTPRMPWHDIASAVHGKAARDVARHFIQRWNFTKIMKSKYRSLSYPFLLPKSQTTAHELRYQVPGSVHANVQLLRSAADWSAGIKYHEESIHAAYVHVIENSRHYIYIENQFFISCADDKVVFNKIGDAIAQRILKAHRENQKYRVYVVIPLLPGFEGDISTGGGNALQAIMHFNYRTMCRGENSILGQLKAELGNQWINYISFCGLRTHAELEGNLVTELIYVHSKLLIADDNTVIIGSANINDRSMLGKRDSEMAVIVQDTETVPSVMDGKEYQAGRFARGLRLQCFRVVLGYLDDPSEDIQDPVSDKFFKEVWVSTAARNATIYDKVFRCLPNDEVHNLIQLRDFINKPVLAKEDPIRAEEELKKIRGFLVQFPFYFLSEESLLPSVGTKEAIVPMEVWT
Sequence of Phospholipase D1 (Homo sapiens) (Q13393 whole entry, looked up): as above
For `O=C(NCCN1CCC2(CC1)CCN(c1ccccc1)C2=O)c1ccc2ccccc2c1`, the remaining activity was 113%.
For `O=C(NCCN1CCC(n2c(=O)[nH]c3ccccc32)CC1)c1ccc2c(c1)CCCC2`, the remaining activity is 83.6%.
With `C[C@@H](CN1CCC(n2c(=O)[nH]c3ccccc32)CC1)NC(=O)c1cc2ccccc2[nH]1` the figure was 8.14% (active).
Regarding `C[C@@H](CN1CCC2(CC1)CN(S(C)(=O)=O)c1ccccc12)NC(=O)[C@H]1C[C@@H]1c1ccccc1`, the remaining activity was 148%.
Take `C[C@@H](CN1CC=C(n2c(=O)[nH]c3ccccc32)CC1)NC(=O)c1ccc2ccccc2c1`: the remaining activity was 0.0151% (active).
With `O=C(NCCN1CC=C(n2nnc3cc(C(F)(F)F)ccc32)CC1)c1cnc2ccccc2c1`, the remaining activity is 44.5% (active).
In the case of `O=C(NCCN1CCC(n2c(=O)[nH]c3ccccc32)CC1)c1cccc2cccnc12`, the remaining activity was 30.7% (active).
Consider `C[C@@H](CN1CCC(n2c(=O)[nH]c3ccc(F)cc32)CC1)NC(=O)c1ccc(F)cc1`, for which the remaining activity is 16% (active).
For `Cc1ccc(C(=O)NCCN2CCC(n3c(=O)[nH]c4cc(Br)ccc43)CC2)cc1`, the remaining activity was 3.74% (active).
As to `C[C@@H](CN1CCC(n2c(=O)[nH]c3ccc(F)cc32)CC1)NC(=O)c1ccc(Cl)cc1`, the remaining activity was 17.7% (active).
With `C[C@@H](CN1CCC(n2c(=O)[nH]c3ccccc32)CC1)NC(=O)Cc1cccs1`, the remaining activity was 101%.
Regarding `O=C(NCCN1CCC(n2c(=O)[nH]c3ccccc32)CC1)NC(c1ccccc1)c1ccccc1`, the remaining activity is 146%.
Consider `O=c1[nH]c2ccccc2n1C1CCN(CCNS(=O)(=O)c2cccc(C(F)(F)F)c2)CC1`, for which the remaining activity is 111%.
With `O=C(NCCN1CCN(c2ccncc2)CC1)c1ccccc1-c1ccccc1`, the remaining activity was 147%.
As to `C[C@@H](CN1CCC(n2c(=O)[nH]c3ccccc32)CC1)NC(=O)c1ccco1`, the remaining activity is 41.7% (active).
`O=C(NCCN1CCC(n2c(=O)[nH]c3ccccc32)CC1)c1cccc(Cl)n1`: the remaining activity is 37.8% (active).
For the molecule `O=C(NCCN1CCC(C(=O)NCC2CC2)CC1)c1ccc2ccccc2c1`, the remaining activity is 106%.
`O=C(NCCN1CCC(n2c(=O)[nH]c3ccccc32)CC1)Nc1ccccc1C(F)(F)F`: the remaining activity is 131%.
Consider `C[C@@H](CN1CCC(n2c(=O)[nH]c3cc(-c4ccccc4)ccc32)CC1)NC(=O)[C@H]1C[C@@H]1c1ccccc1`, for which the remaining activity is 67.4%.
With `O=c1[nH]c2ccccc2n1C1CCN(CCNS(=O)(=O)c2ccc([N+](=O)[O-])cc2)CC1` the figure was 119%; with `O=C(NCCN1CCC(n2c(=O)[nH]c3ccccc32)CC1)c1cc2ccc3ccccc3c2c2ccccc12`, 76.6%; with `O=C1c2ccccc2C(=O)N1CCCNc1ccc2ccccc2c1`, 145%.
With `C[C@H](CN1CCC(n2nnc3ccccc32)CC1)NC(=O)c1cnc2ccccc2c1` the figure was 38.2% (active).
Consider `O=C1c2ccccc2C(=O)N1CCN1CCC(n2c(=O)[nH]c3cc(Cl)ccc32)CC1`, for which the remaining activity was 107%.
Take `C[C@H](CN1CCC2(CC1)CNc1ccccc12)NC(=O)c1cnc2ccccc2c1`: the remaining activity was 55%.
As for `Nc1ccc(C(=O)NCCN2CCC(n3c(=O)[nH]c4ccccc43)CC2)cc1OC(F)(F)F`, the remaining activity is 72.6%.
With `COc1cc(C(=O)NCCN2CCN(c3ccncc3)CC2)ccc1N`, the remaining activity is 90.7%.
